Data on 21 compounds can be found in PubChem BioAssay (NCATS).

SMILES strings stand for the structures. Records with an inconclusive call do not appear. Activity calls are given as the source filed them. Unless noted, the call rests on the fitted dose curve; in most records, active means well fitted curve in the direction sought with a large enough effect; inconclusive means small, poorly fitted or top-dose-only effect, or another doubt; inactive means no such curve, though single readings can be large; an effect the other way counts as inactive or inconclusive.

A short description of assay [1]: NCATS anti-infectives library activity on HEK293 viability as a counter-qHTS vs the C. elegans viability qHTS (AID 1745854).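 Further: HEK293 cells exposed to compounds for 24 hr before the viability read; on the % scale 0 is the no-effect control and ±100 the full control effect.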 In a few lines: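 Counter-screen for cytotoxicity: HEK293, 24 hr, 37C, compounds up to 41.7 uM final (a dilution series, 1:5). Readout CellTiter-Glo luminescence, 10 min RT. Digitonin control, 83.3 uM final.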
The target of assay [2] is Ubiquitin carboxyl-terminal hydrolase 1 (Homo sapiens) (UniProt O94782). As to the kind of experiment: Inhibitors of USP1/UAF1: Pilot qHTS (AID 504865). Further: nearly all actives have a fitted effect of over 35% in size. Further: potency means the concentration at half of the fitted maximal effect. In a few lines:
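1nM USP1/UAF1 + cpd, 15 min RT; start w/ Ub-Rho 150nM final; kinetic FL 480/540 nm, 6 reads q60 s. Buffer 50mM HEPES pH 7.8, 0.5mM EDTA, 1mM TCEP, 0.01% Tween-20, 0.1 mg/ml BSA.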

For assay [3], the system named is CP247. Description: qHTS profiling for inhibitors of Plasmodium falciparum proliferation (AID 504749). Further: nearly all actives have a fitted effect of over 60% in size. Further: potency means the concentration at half of the fitted maximal effect. The following applies: P. falciparum in erythrocytes, SYBR Green DNA, 72 h; series mostly up to 28.7 µM. The procedure, abridged:
(§1)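 SYBR Green fluorescence of parasite DNA, read after lysis and overnight dark incubation, measured growth over 72 h in erythrocyte culture at 0.3% parasitemia and 2.5% hematocrit. Data normalised to DMSO and 0.29 uM artemisinin, with plate-drift correction.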

Assay [4] concerns CP250. Described as above. The following applies: P. falciparum in erythrocytes, SYBR Green DNA, 72 h; series mostly up to 28.7 µM. The procedure, abridged: as §1
The subject of assay [5] is CP256. The description is as above. The following applies: P. falciparum in erythrocytes, SYBR Green DNA, 72 h; series mostly up to 28.7 µM. In a few lines:
as §1

Assay [6] concerns CP265. The description is as above. Conditions: P. falciparum in erythrocytes, SYBR Green DNA, 72 h; series mostly up to 28.7 µM. In a few lines: as §1
Assay [7] has as its system CP297. The description is as above. The following applies: P. falciparum in erythrocytes, SYBR Green DNA, 72 h; series mostly up to 28.7 µM. The procedure, abridged:
as §1

Assay [8] relates to P94_40. Described as above. The following applies: P. falciparum in erythrocytes, SYBR Green DNA, 72 h; series mostly up to 28.7 µM. In a few lines: as §1
For assay [9], the system named is TAB109. The description is as above. Conditions: P. falciparum in erythrocytes, SYBR Green DNA, 72 h; series mostly up to 28.7 µM. In a few lines: as §1
Assay [10] has as its target Catechol O-methyltransferase (Homo sapiens) (UniProt P21964). As to the kind of experiment: Confirmatory Screen for Target Class Profiling of Small Molecule Inhibitors of Methyltransferases (AID 1745852; calls by dose curve; further: potency means the concentration at half of the fitted maximal effect; on activity change, negative = inhibition: on the % scale 0 is the no-effect control and ±100 the full control effect). The following applies: MTase-Glo luminescence, SAH detection, recombinant enzyme; measured here: COMT max response; stronger effect = lower value.
In assay [11] the target is Guanidinoacetate N-methyltransferase (Homo sapiens) (UniProt Q14353). The assay is described as above. The following applies: MTase-Glo luminescence, SAH detection, recombinant enzyme; activity change, negative = inhibition: at 57.3 µM (top of the series).
Assay [12] concerns the target Nicotinamide N-methyltransferase (Homo sapiens) (UniProt P40261). The assay is described as above. Conditions: MTase-Glo luminescence, SAH detection, recombinant enzyme; measured here: NNMT max response; stronger effect = lower value.
In assay [13] the test system is PC26. Description: qHTS profiling for inhibitors of Plasmodium falciparum proliferation (AID 504749). Further: nearly all actives have a fitted effect of over 60% in size. Further: potency means the concentration at half of the fitted maximal effect. The following applies: P. falciparum in erythrocytes, SYBR Green DNA, 72 h; series mostly up to 28.7 µM. In a few lines: as §1
Assay [14] deals with W2. The assay is described as above. The following applies: P. falciparum in erythrocytes, SYBR Green DNA, 72 h; series mostly up to 28.7 µM. In a few lines:
as §1

A short description of assay [15]: qHTS Assay for Identification of Small Molecule Agonists for Thrombopoietin (TPO) Signaling Pathway (AID 917). Further: on the % scale 0 is the no-effect control and ±100 the full control effect. In a few lines: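 Ba/F3 (mouse) + hTPO receptor + GpIIb-promoter luciferase; IL-3 withdrawn overnight; compound + 26 pM TPO (EC50), 24 hrs, 37 C, 5% CO2; Steadylite luminescence, 10 min RT.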
Assay [16] addresses Muscarinic acetylcholine receptor M1 (Rattus norvegicus) (UniProt P08482). Description: qHTS Assay for Antagonists of Acetylcholine Muscarinic M1 Receptor: Kinetic Measurement of Intracellular Calcium Response (AID 943). Further: nearly all actives have a fitted effect of over 75% in size. Further: potency means the concentration at half of the fitted maximal effect.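 On activity change, negative = inhibition: Fluo-4 calcium signal as peak divided by basal fluorescence over 4 min.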 In a few lines:
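Antagonism is measured as inhibition of the carbachol-evoked calcium rise in CHO cells transfected with rat M1. Cells are dye-loaded, exposed to compound for 10 min, then stimulated with 100 nM carbachol (EC80).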

Assay [17] concerns the target Pyruvate kinase (Leishmania mexicana) (UniProt Q27686). Description: qHTS Validation Assay for Inhibitors of Leishmania Mexicana Pyruvate Kinase (AID 945).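 Further: 0% = DMSO only neutral control wells.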 In a few lines: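 LmPYK E451W 0.2 nM; 0.5 mM PEP, 0.1 mM ADP, 7 mM MgCl2, 50 mM KCl, imidazole pH 7.2, 0.01% Tween 20, 0.05% BSA; 1 h RT; PKLight luminescence; DMSO-normalized.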
For assay [18], the target named is Cytochrome P450 1A2 (Homo sapiens) (UniProt P05177). Description: p450-cyp1a2 (AID 410; calls by dose curve; further: potency means the concentration at half of the fitted maximal effect;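 on activity change, negative = inhibition: -100% = full effect of reference inhibitor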). In a few lines: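 O-Demethylation of luciferin 6' methyl ether by human CYP1A2 is monitored as luciferase luminescence. Substrate sits at Km (100uM); enzyme is 20nM. Values are scaled to 57 uM furafylline as maximal inhibition.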
Cytochrome P450 1A2 (Homo sapiens), sequence (P05177 whole entry, looked up): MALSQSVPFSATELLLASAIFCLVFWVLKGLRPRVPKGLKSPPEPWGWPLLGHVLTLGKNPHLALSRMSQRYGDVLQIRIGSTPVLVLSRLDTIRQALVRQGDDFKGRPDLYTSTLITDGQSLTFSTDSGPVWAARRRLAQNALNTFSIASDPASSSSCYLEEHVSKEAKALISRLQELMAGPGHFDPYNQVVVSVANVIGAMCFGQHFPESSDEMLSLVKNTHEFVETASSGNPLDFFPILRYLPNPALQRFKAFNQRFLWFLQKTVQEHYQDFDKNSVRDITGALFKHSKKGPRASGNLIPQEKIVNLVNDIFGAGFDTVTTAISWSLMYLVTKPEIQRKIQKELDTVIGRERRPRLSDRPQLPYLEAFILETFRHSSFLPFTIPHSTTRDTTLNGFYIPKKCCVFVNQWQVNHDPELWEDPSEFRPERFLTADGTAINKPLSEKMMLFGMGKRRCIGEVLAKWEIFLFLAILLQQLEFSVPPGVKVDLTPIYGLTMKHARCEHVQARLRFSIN
Assay [19] deals with Muscarinic acetylcholine receptor M1 (Rattus norvegicus) (UniProt P08482). Description: qHTS Assay for Antagonists of Acetylcholine Muscarinic M1 Receptor: Measurement of IP-One Response (AID 944). Further: nearly all actives have a fitted effect of over 75% in size. Further: potency means the concentration at half of the fitted maximal effect. The procedure, abridged:
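Antagonist mode with rat M1 receptor transfected into CHO cells. Compound is added first for 10 min, carbachol at its EC80 follows for 30 min, and lysis reagents then allow TR-FRET detection of accumulated IP1.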

In assay [20] the target is Mitogen-activated protein kinase 10 (Mus musculus) (UniProt Q61831). As to the kind of experiment: JNK3 AlphaScreen Assay (AID 530; active means well fitted curve in either direction with a large enough effect, not every such curve was filed as active;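 further: kinase came from lysate of stimulated human HepG2 cells; signal reports phosphorylation of biotinylated GST-cJun 1-79 at Ser73 with 10 µM ATP; on the % scale 0 is the no-effect control and ±100 the full control effect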). The procedure, abridged:
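qHTS titrations with 15 min compound pre-incubation before adding ATP (10 uM final). Read-out: AlphaScreen of Ser73-phosphorylated biotin-GST-cJun using HepG2 lysate JNK3 activated by IL-1β and TNFα.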

Muscarinic acetylcholine receptor M1 (Rattus norvegicus), sequence (P08482 whole entry, looked up): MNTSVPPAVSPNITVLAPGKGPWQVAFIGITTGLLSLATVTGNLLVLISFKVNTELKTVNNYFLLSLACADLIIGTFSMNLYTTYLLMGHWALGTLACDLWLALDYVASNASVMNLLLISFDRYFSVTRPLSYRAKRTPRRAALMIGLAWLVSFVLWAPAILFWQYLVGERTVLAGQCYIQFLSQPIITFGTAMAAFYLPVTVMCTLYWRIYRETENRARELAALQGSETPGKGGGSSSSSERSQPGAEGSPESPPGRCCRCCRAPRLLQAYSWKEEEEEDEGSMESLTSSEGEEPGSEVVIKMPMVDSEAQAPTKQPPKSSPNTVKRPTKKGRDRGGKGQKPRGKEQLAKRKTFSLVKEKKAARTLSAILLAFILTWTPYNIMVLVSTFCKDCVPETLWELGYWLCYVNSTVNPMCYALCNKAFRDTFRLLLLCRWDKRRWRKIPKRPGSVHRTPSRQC
Ubiquitin carboxyl-terminal hydrolase 1 (Homo sapiens), sequence (O94782 whole entry, looked up): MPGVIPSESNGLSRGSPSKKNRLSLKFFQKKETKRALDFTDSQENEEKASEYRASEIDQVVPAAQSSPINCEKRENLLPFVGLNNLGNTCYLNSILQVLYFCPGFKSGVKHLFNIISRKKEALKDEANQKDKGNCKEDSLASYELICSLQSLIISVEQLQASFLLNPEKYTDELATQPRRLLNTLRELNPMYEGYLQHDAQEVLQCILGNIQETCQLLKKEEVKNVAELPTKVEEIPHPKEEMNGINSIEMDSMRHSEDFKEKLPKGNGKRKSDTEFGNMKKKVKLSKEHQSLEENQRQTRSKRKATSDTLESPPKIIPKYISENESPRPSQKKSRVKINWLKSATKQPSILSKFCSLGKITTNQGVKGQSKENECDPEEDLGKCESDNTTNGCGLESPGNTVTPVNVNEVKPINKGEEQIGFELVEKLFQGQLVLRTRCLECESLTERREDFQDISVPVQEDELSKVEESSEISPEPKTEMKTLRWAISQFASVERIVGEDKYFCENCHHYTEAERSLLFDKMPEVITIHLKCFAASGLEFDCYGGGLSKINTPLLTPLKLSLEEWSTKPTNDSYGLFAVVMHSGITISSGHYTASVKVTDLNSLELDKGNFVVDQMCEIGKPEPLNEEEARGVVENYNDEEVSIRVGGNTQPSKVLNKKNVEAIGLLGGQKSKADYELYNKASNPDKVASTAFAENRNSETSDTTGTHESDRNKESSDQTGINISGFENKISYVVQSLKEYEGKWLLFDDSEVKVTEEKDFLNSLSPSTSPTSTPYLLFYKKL
Nicotinamide N-methyltransferase (Homo sapiens), sequence (P40261 whole entry, looked up): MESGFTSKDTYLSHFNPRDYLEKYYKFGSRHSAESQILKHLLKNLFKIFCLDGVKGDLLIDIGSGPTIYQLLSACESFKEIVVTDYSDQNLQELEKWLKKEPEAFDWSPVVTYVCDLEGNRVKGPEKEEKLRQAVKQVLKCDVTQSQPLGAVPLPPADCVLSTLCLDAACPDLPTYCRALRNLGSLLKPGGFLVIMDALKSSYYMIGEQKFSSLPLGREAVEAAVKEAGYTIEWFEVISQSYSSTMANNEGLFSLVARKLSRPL
Catechol O-methyltransferase (Homo sapiens), sequence (P21964 whole entry, looked up): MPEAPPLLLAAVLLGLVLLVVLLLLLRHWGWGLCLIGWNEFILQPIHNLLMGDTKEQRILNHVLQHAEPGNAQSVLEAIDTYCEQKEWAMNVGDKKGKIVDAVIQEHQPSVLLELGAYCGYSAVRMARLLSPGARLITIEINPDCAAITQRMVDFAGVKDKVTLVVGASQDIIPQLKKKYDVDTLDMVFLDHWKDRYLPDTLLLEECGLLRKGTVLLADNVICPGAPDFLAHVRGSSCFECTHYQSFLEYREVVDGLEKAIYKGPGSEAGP
Pyruvate kinase (Leishmania mexicana), sequence (Q27686 2-499 E452W): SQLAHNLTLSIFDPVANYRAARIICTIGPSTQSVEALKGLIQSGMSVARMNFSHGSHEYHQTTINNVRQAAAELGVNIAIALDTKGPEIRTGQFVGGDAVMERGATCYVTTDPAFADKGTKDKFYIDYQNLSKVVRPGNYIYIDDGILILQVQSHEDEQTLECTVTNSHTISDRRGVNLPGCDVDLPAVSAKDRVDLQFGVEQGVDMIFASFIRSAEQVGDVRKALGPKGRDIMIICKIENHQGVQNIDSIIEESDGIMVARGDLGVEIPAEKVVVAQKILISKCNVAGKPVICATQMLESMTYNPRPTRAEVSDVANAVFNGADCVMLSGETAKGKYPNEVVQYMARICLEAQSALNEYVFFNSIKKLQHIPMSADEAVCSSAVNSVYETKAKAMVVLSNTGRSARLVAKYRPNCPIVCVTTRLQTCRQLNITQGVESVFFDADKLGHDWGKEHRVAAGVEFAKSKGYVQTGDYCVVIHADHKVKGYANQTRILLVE

As for `Nc1cccc2c1CN([C@H]1CCC(=O)NC1=O)C2=O`, in assay [1], the Potency result was “inactive”.

In the case of `CO[C@H]1/C=C/O[C@@]2(C)Oc3c(C)c(O)c4c(O)c(c(/C=N\N5CCN(C6CCCC6)CC5)c(O)c4c3C2=O)NC(=O)/C(C)=C\C=C\[C@H](C)[C@H](O)[C@@H](C)[C@@H](O)[C@@H](C)[C@H](OC(C)=O)[C@@H]1C`, the Potency in [2] was 56.2 µM (active); in assay [3], 1.41 µM (active); in [4], 3.16 µM (active); in [5], 2.82 µM (active); in assay [6], 1.26 µM (active); in assay [7], 1.69 µM (active). In addition, the Potency in assay [8] is 0.224 µM (active); in [9] it was 1.26 µM (active).

Turning to `O=C(Cc1ccccc1)Nc1nnc(CCSCCc2nnc(NC(=O)Cc3ccccc3)s2)s1`, the Potency entry in [1] was “inactive”.

Consider `CC(C)OC(=O)[C@H](C)N[P@](=O)(OC[C@H]1O[C@@H](n2ccc(=O)[nH]c2=O)[C@](C)(F)[C@@H]1O)Oc1ccccc1`, for which the Potency entry in [1] is “inactive”.

Consider `CN(C)Cc1ccc(S(=O)(=O)n2ccc(/C=C/C(=O)NO)c2)cc1`, for which the Potency entry in assay [1] was “inactive”.

With `COc1cc2c(NC3CCN(C4CCCCC4)CC3)nc(N3CCCN(C(C)C)CC3)nc2cc1OCCCN1CCCCC1`, the figures for the activity in [10] and in [12] were -2.63% and -10.6%, respectively. For the same compound, the activity change, negative = inhibition in assay [11] was 5.88%.

Regarding `O=C(/C=C/c1ccc(CN(CCO)CCc2c[nH]c3ccccc23)cc1)NO`, the activity in assay [10] was 18.9%; in [12], -12.8%. Further, the Potency in assay [11] was 34.3 µM (active).

As to `O=C(/C=C/C#Cc1cccc(NS(=O)(=O)c2ccccc2)c1)NO`, the activity in assay [10] is 41.7%; in assay [12], -13.8%. Besides, the activity change, negative = inhibition in assay [11] was -11.3%.

With `CN1C(=O)CCC1c1cccnc1` (stereo not drawn), the Potency result in [7], in assay [13] and in [14] was “inactive” in each case.

Take `CN=C(N)NCCCC(N)C(=O)O` (stereo not drawn): the Potency entry in assay [7], in [13] and in assay [14] was “inactive” in each case.

`CC(C)C[C@H]1C(=O)N2CCCC2[C@]2(O)O[C@](NC(=O)[C@@H]3C=C4c5cccc6[nH]c(Br)c(c56)C[C@H]4N(C)C3)(C(C)C)C(=O)N12` (stereo partly drawn): the Potency in [3] is 8.91 µM (active); in [4] it was 12.6 µM (active); in assay [5], 11.2 µM (active); in assay [6], 5.62 µM (active); in [7] it was 10.7 µM (active); in assay [8], 2.82 µM (active). Moreover, the Potency is 5.36 µM (active) in assay [13], 5.62 µM (active) in [9] and 1.69 µM (active) in [14].

For the compound `COc1cc2c(cc1OC)C(c1ccccc1)CN(C)CC2` (stereo not drawn), the Potency entry in assay [2] and in assay [13] was “inactive” each time.

Regarding `CC(=O)NCCc1ccc(O)c(O)c1`, in assay [15], the outcome was “inactive”. In addition, the Potency result in [16] and in assay [17] was “inactive” in each case.

Consider `NCCCCNS(=O)(=O)c1cccc2c(Cl)cccc12`, for which the Potency is 15.8 µM (active) in [18], 14.1 µM (active) in [16] and 17.8 µM (active) in assay [19]. Besides, in [17], the Potency entry is “inactive”.

As for `CC(C)(C)[C@]1(O)CCN2CC3c4ccccc4CCc4cccc(c43)[C@@H]2C1` (stereo partly drawn), the Potency in [14] was 5.36 µM (active).

As to `CCSC(N)=Nc1ccc(C(F)(F)F)cc1`, the Potency in assay [18] is 2.51 µM (active). Besides, the outcome in assay [20] and in assay [15] was “inactive” in each case.

For `COC(=O)c1c(-c2cc(OC)c(OC)c(OC)c2)c2ccc(OCc3ccccn3)cc2c(=O)n1-c1ccc(N)cc1`, the Potency entry in assay [18], in [16], in assay [19] and in assay [17] was “inactive” in each case. Besides, the outcome in assay [20] and in assay [15] was “inactive” throughout.

As for `CCCC(=O)NCCc1c2n(c3ccc(OC)cc13)Cc1ccccc1-2`, in [18], the Potency was 2.51 µM (active). Also, the outcome in assay [20] and in assay [15] was “inactive” throughout. The Potency result in [16], in [19] and in assay [17] was “inactive” in each case.

Regarding `COc1ccc(CCNC[C@@H](O)c2ccc(O)cc2)cc1OC`, the Potency result in [2], in [3], in assay [4], in assay [5], in assay [6] and in [8] was “inactive” each time. For the same compound, the Potency entry in assay [9] was “inactive”.

Take `N=C1Sc2ccccc2C2=NCCCN12`: the Potency in assay [18] was 10 µM (active). In [20], the outcome was “inactive”. For the same compound, the Potency entry in assay [19] and in [17] was “inactive” throughout.

Consider `CN1C[C@H](C(=O)N[C@]2(C)O[C@@]3(O)C4CCCN4C(=O)[C@H](Cc4ccccc4)N3C2=O)C[C@@H]2c3cccc4[nH]cc(c34)C[C@H]21` (stereo partly drawn), for which the Potency in [3] is 7.08 µM (active); in assay [4] it was 11.2 µM (active); in [5], 7.94 µM (active); in assay [6], 5.62 µM (active); in [8], 3.16 µM (active); in [9] it was 7.08 µM (active).
